# Inconclusive results are not listed. Entries that show only a call come without a potency. Unmarked numbers belong to inactive results. Active and inactive are the calls of the source. Unless noted, the call rests on the fitted dose curve; in most records, active means well fitted curve in the direction sought with a large enough effect in the repeat runs; inconclusive means weak or mixed curves; inactive means no such curve, though single readings can be large; an effect the other way counts as inactive or inconclusive.
# Tests used:
# [1] = qHTS assay to identify small molecule antagonists of the vitamin D receptor (VDR) signaling pathway - cell viability counter screen (AID 743225); further: nearly all actives have a fitted effect of over 50% in size
# Summary of the method: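 Parallel cytotoxicity test: VDR-UAS-bla HEK 293T, 3 nM (final) 1-alpha,25-dihydroxyvitamin D3 with test compound, 16 h, 37C. Endpoint is CellTiter-Glo luminescence in the same wells.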
# [2] = qHTS assay to identify small molecule agonists of the NFkB signaling pathway (AID 1159509; active means well fitted curve in the direction sought with a large enough effect in the signal ratio in the repeat runs, not every such curve was filed as active; the % refers to the signal ratio; further: series mostly up to about 61 µM)
# Summary of the method: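 After overnight attachment, reporter cells received test compounds, DMSO or positive controls and were incubated 5 hr at 37 C. FRET substrate was then added for 1.5 hr at room temperature before dual-emission fluorescence reading.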
# [3] = qHTS assay to identify small molecule agonists of the NFkB signaling pathway - cell viability counter screen (AID 1159515; calls by dose curve; further: series mostly up to about 61 µM; nearly all actives have a fitted effect of over 55% in size)
# Summary of the method: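 Using the same wells as the NFkB reporter read, ME-180 NFkB-bla cells given compounds for 5 hr were assessed for viability via CellTiter-Glo, with luminescence taken after a 30 min room-temperature incubation.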
# [4] = qHTS assay to identify small molecule agonists of the endoplasmic reticulum stress response signaling pathway (AID 1159516; active means well fitted activation curve with a large enough effect in the signal ratio in the repeat runs, not every such curve was filed as active; the % refers to the signal ratio)
# Summary of the method: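 An ESRE-bla HeLa cell assay: compounds were pin-transferred from DMSO onto overnight-plated cells and left 5 hr at 37 C. Substrate was then loaded for 2 hr at room temperature before reading fluorescence at 460 nm and 530 nm.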
# [5] = qHTS assay to identify small molecule agonists of the endoplasmic reticulum stress response signaling pathway - cell viability counter screen (AID 1159517; calls by dose curve;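 further: HeLa cells carrying an ER stress response element beta-lactamase reporter; series mostly up to about 61 µM; nearly all actives have a fitted effect of over 50% in size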)
# Summary of the method: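 Counter-screen wells were identical to the reporter wells. Cells were plated at 1,500 per well and dosed for 5 hr, then read for luminescence 30 min after CellTiter-Glo addition.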
# [6] = qHTS assay to identify small molecule antagonists of the retinoid-related orphan receptor gamma (ROR-gamma) signaling pathway - cell viability counter screen (AID 1159520); further: nearly all actives have a fitted effect of over 50% in size
# Summary of the method: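 Tet-on ROR gamma CHO cells were given compounds for 2 hr, then doxycycline hyclate at 1 uM final, and incubated 16 hr at 37 C. Viability was measured as ATP content by CellTiter-Glo luminescence.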
# [7] = qHTS assay to identify small molecule agonists of the AP-1 signaling pathway - cell viability counter screen (AID 1159525; calls by dose curve; further: nearly all actives have a fitted effect of over 55% in size)
# Summary of the method: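 AP-1-bla ME-180 cells in Opti-MEM with 0.5% dialyzed FBS, compound exposure 5 h at 37 C in 15-point titration. Viability read in the same wells as ATP content by CellTiter-Glo luminescence, normalised to tetra-n-octylammonium bromide and DMSO controls.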
# [8] = qHTS assay to identify small molecule agonists of the AP-1 signaling pathway (AID 1159526; calls by dose curve)
# [9] = qHTS assay to identify small molecule agonists of the RXR signaling pathway - cell viability counter screen (AID 1159529);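 further: HEK 293T cells carrying an RXR-alpha UAS beta-lactamase reporter; series mostly up to about 77 µM; nearly all actives have a fitted effect of over 50% in size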
# Summary of the method: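 In this parallel viability measure, GeneBLAzer RXR-alpha HEK 293T cells (2% charcoal-stripped FBS) were given a 5 hr preincubation, treated with compounds 16 hr at 37 C, and read by CellTiter-Glo luminescence.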
# [10] = qHTS assay to identify small molecule antagonists of the retinoid acid receptor (RAR) signaling pathway - cell viability counter screen (AID 1159551); further: nearly all actives have a fitted effect of over 35% in size
# Summary of the method: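 Retinol-stimulated (1 uM final) C3RL4 cells, compound 6 h, 37 C; readout CellTiter-Glo luminescence (ATP) after 30 min RT incubation.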
# [11] = qHTS assay to identify small molecule antagonists of the retinoic acid receptor (RAR) signaling pathway (AID 1159552; further: nearly all actives have a fitted effect of over 50% in size; further: potency means the concentration at half of the fitted maximal effect)
# Summary of the method: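 C3RL4 RARE-luc cells, overnight plating; retinol 1 uM final added right after compound; 6 hr 37 C; luciferase read at 30 min RT.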
# [12] = qHTS assay to identify small molecule antagonists of the estrogen related receptor (ERR) signaling pathway - cell viability counter screen (AID 1224818);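 further: series mostly up to about 46 µM; viability measured after 17.5 h of compound exposure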
# Summary of the method: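 After a 6 h pre-incubation, ERR cells were dosed by pin tool with compounds, positive/negative controls or DMSO alone. Following 17.5 h at 37 C and 30 min with CellTiter-Fluor, fluorescence was recorded.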
# [13] = qHTS assay to identify small molecule antagonists of the estrogen related receptor signaling pathway with the pleiotropic PPARgamma coactivator (PGC) cell viability counter screen (AID 1224822;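 further: series mostly up to about 46 µM; viability read after 17.5 h compound exposure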)
# Summary of the method: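 PGC/ERR cells were plated at 2,000 per well and allowed 6 h to settle before compound addition. Following 17.5 h at 37 C, CellTiter-Fluor reagent was added and fluorescence was read 30 min later.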
# [14] = qHTS assay to identify small molecule agonists of the retinoic acid receptor (RAR) signaling pathway (AID 1159553)
# Summary of the method: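 Reporter readout comes from luciferase under RARE control in C3RL4 cells; compound exposure lasts 6 hr at 37 C in 5% CO2, and luminescence is recorded following a 30 min room-temperature incubation with reagent.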
# [15] = qHTS assay to identify small molecule antagonists of the estrogen related receptor (ERR) signaling pathway (AID 1224819; further: nearly all actives have a fitted effect of over 50% in size; further: potency means the concentration at half of the fitted maximal effect)
# Summary of the method: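 Luminescence readout (One-Glo, 30 min, RT) of ERR cell line after 18 h compound exposure at 37 C; cells seeded 2,000/well, pre-incubated 6 h, compounds pinned from DMSO stocks.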
# [16] = qHTS assay to identify small molecule agonists of the estrogen related receptor (ERR) signaling pathway (AID 1224820)
# Summary of the method: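 Quantitative HTS of the LOPAC library used NTP ERR reporter cells treated 18 h at 37 C. Signal is luminescence after One-Glo addition and a 30 min room-temperature incubation.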
# [17] = qHTS assay to identify small molecule agonists of the estrogen related receptor signaling pathway with the pleiotropic PPARgamma coactivator (PGC) (AID 1224823)
# Summary of the method: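 Cell-based luciferase assay in the NTP-supplied PGC/ERR line, 2,000 cells/well; 18 h compound exposure at 37 C, luminescence after One-Glo.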
# [18] = biological target: Retinoic acid receptor RXR-alpha (Homo sapiens) (UniProt P19793); assay: qHTS assay to identify small molecule agonists of the RXR signaling pathway (AID 1159527; calls by dose curve; further: nearly all actives have a fitted effect of over 35% in size)
# Sequence of Retinoic acid receptor RXR-alpha (Homo sapiens) (P19793 whole entry, looked up): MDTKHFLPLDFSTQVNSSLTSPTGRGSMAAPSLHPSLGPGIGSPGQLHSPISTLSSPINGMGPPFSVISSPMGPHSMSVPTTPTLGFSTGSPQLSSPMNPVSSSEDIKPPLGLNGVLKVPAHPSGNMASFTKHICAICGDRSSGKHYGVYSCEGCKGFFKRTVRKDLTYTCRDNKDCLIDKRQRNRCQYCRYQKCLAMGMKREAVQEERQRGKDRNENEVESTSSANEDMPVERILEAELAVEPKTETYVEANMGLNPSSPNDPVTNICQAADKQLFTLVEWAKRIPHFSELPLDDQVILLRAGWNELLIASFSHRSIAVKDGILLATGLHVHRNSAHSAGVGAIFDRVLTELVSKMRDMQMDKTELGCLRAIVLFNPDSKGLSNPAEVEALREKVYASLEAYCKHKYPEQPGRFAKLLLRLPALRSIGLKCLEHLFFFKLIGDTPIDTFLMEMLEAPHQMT
# Summary of the method: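 16 hr incubation of compound-treated RXR-alpha-UAS-bla HEK 293T cells (2% charcoal-stripped FBS, 37 C) preceded a 2 hr room-temperature LiveBLAzer FRET substrate step and blue/green fluorescence measurement.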
# [19] = system: estrogen-related receptor alpha (ERRalpha) with PGC-1alpha coactivator, human; assay: qHTS assay to identify small molecule antagonists of the estrogen related receptor signaling pathway with the pleiotropic PPARgamma coactivator (PGC) (AID 1224821; calls by dose curve)
# Summary of the method: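 Quantitative HTS for antagonism: PGC/ERR cells received compounds after 6 h attachment and were incubated 18 h at 37 C, with luminescence (One-Glo) as the endpoint.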
structure (smiles),measurement,setting,value
Cc1ccc(Nc2nccc(N(C)c3ccc4c(C)n(C)nc4c3)n2)cc1S(N)(=O)=O,Potency,[1],inactive
same,outcome,[2],inactive
same,outcome,[3],inactive
same,outcome,[4],inactive
same,outcome,[5],inactive
same,Potency,[6],inactive
same,outcome,[7],inactive
same,outcome,[8],inactive
same,Potency,[9],inactive
same,Potency,[10],inactive
C1COCO1,outcome,[2],inactive
same,outcome,[3],inactive
same,outcome,[4],inactive
same,outcome,[5],inactive
same,Potency,[6],inactive
same,outcome,[7],inactive
same,outcome,[8],inactive
same,Potency,[10],inactive
CC(=O)Oc1ccc(C(=C2CCCCC2)c2ccc(OC(C)=O)cc2)cc1,Potency,[1],inactive
same,outcome,[2],inactive
same,outcome,[3],inactive
same,outcome,[4],inactive
same,outcome,[5],inactive
same,Potency,[6],inactive
same,outcome,[7],inactive
same,outcome,[8],inactive
same,Potency,[10],inactive
same,Potency,[11],inactive
CC1CN(c2cc3c(cc2F)c(=O)c(C(=O)O)cn3-c2ccc(F)cc2F)CCN1 (configuration not stated),"viability change, negative = cytotoxic",[1],9.78% [at 6.95 µM]
same,activation,[2],0.411% [at 6.95 µM]
same,"activity, negative = cytotoxic",[3],3.41% [at 6.95 µM]
same,activation,[4],-0.328% [at 6.95 µM]
same,"activity change, negative = cytotoxicity",[5],10.1% [at 6.95 µM]
same,"activity, negative = cytotoxicity",[6],3.27% [at 8.39 µM]
same,"viability change, negative = cytotoxic",[7],-6.8% [at 6.97 µM]
same,activation,[8],2.03% [at 6.97 µM]
same,"activity change, negative = cytotoxicity",[9],-4.54% [at 6.97 µM]
same,"activity change, negative = cytotoxicity",[10],0.772% [at 8.39 µM]
CCC1(C)CC(=O)NC1=O (configuration not stated),Potency,[1],inactive
same,outcome,[2],inactive
same,outcome,[3],inactive
same,outcome,[4],inactive
same,outcome,[5],inactive
same,Potency,[6],inactive
same,outcome,[7],inactive
same,outcome,[8],inactive
same,Potency,[9],inactive
same,Potency,[10],inactive
same,outcome,[12],inactive
same,outcome,[13],inactive
O=C1NCCN1,Potency,[1],inactive
same,outcome,[2],inactive
same,outcome,[3],inactive
same,outcome,[4],inactive
same,outcome,[5],inactive
same,Potency,[6],inactive
same,outcome,[7],inactive
same,outcome,[8],inactive
same,Potency,[9],inactive
same,Potency,[10],inactive
CC(=O)[C@H]1CC[C@H]2[C@@H]3C=CC4=CC(=O)CC[C@@]4(C)[C@@H]3CC[C@]12C,Potency,[1],inactive
same,outcome,[2],inactive
same,outcome,[3],inactive
same,outcome,[4],inactive
same,outcome,[5],inactive
same,Potency,[6],inactive
same,outcome,[7],inactive
same,outcome,[8],inactive
same,Potency,[10],inactive
same,Potency,[11],inactive
same,Potency,[14],inactive
Nc1ccc(S(=O)(=O)O)cc1,Potency,[1],inactive
same,outcome,[2],inactive
same,outcome,[3],inactive
same,outcome,[4],inactive
same,outcome,[5],inactive
same,Potency,[6],inactive
same,outcome,[7],inactive
same,outcome,[8],inactive
same,Potency,[10],inactive
same,Potency,[11],inactive
same,Potency,[14],inactive
CCNC(=O)N1CCN(CCCC(c2ccc(F)cc2)c2ccc(F)cc2)CC1,Potency,[1],inactive
same,outcome,[2],inactive
same,outcome,[3],inactive
same,outcome,[4],inactive
same,outcome,[5],inactive
same,Potency,[6],inactive
same,outcome,[7],inactive
same,outcome,[8],inactive
same,Potency,[10],inactive
same,Potency,[14],inactive
same,Potency,[15],8.1 µM (active)
same,outcome,[16],inactive
same,Potency,[17],inactive
C[C@]12CCC(=O)C=C1C=C[C@@H]1[C@@H]2CC[C@@]2(C)[C@H]1CC[C@@]21CCC(=O)O1,outcome,[2],inactive
same,outcome,[3],inactive
same,outcome,[4],inactive
same,outcome,[5],inactive
same,Potency,[6],inactive
same,outcome,[7],inactive
same,Potency,[18],inactive
same,Potency,[9],inactive
same,Potency,[10],inactive
same,Potency,[14],inactive
O=C(O)c1ccc(CO)o1,Potency,[1],inactive
same,outcome,[2],inactive
same,outcome,[3],inactive
same,outcome,[4],inactive
same,outcome,[5],inactive
same,Potency,[6],inactive
same,outcome,[7],inactive
same,outcome,[8],inactive
same,Potency,[10],inactive
same,Potency,[11],inactive
same,Potency,[14],inactive
CCOC(=O)OCC,Potency,[1],inactive
same,outcome,[2],inactive
same,outcome,[3],inactive
same,outcome,[4],inactive
same,outcome,[5],inactive
same,Potency,[6],inactive
same,outcome,[7],inactive
same,outcome,[8],inactive
same,Potency,[10],inactive
CCCC(=O)O[C@]1(C(=O)COC(=O)CC)CC[C@H]2[C@@H]3CCC4=CC(=O)CC[C@]4(C)[C@H]3[C@@H](O)C[C@@]21C,Potency,[1],inactive
same,outcome,[2],inactive
same,outcome,[3],inactive
same,outcome,[4],inactive
same,outcome,[5],inactive
same,"activity, negative = cytotoxicity",[6],0.636% [at 19 µM]
same,"viability change, negative = cytotoxic",[7],-0.096% [at 15.8 µM]
same,activation,[8],-6.02% [at 15.8 µM]
same,"activity change, negative = cytotoxicity",[9],2.05% [at 15.8 µM]
same,"activity change, negative = cytotoxicity",[10],-1.52% [at 19 µM]
Nc1ccc(S(=O)(=O)O)c(N)c1,outcome,[2],inactive
same,outcome,[3],inactive
same,outcome,[4],inactive
same,outcome,[5],inactive
same,Potency,[6],inactive
same,outcome,[7],inactive
same,outcome,[8],inactive
same,Potency,[10],inactive
CC1=CC(O)CC(C)(C)C1 (configuration not stated),Potency,[1],inactive
same,outcome,[2],inactive
same,outcome,[3],inactive
same,outcome,[4],inactive
same,outcome,[5],inactive
same,Potency,[6],inactive
same,outcome,[7],inactive
same,outcome,[8],inactive
same,Potency,[10],inactive
same,Potency,[14],inactive
CN(C(=O)C(Cl)Cl)c1ccc(OC(=O)c2ccco2)cc1,Potency,[1],inactive
same,outcome,[2],inactive
same,outcome,[3],inactive
same,outcome,[4],inactive
same,outcome,[5],inactive
same,Potency,[6],inactive
same,outcome,[7],inactive
same,outcome,[8],inactive
same,Potency,[9],inactive
same,Potency,[10],inactive
CCOC(=N)CC(=O)OCC,Potency,[1],inactive
same,outcome,[2],inactive
same,outcome,[3],inactive
same,outcome,[4],inactive
same,outcome,[5],inactive
same,Potency,[6],inactive
same,outcome,[7],inactive
same,outcome,[8],inactive
same,Potency,[10],inactive
same,Potency,[11],inactive
same,Potency,[14],inactive
CNCCCC1c2ccccc2C=Cc2ccccc21,outcome,[2],inactive
same,outcome,[3],inactive
same,outcome,[4],inactive
same,outcome,[5],inactive
same,Potency,[6],inactive
same,outcome,[7],inactive
same,outcome,[8],inactive
same,Potency,[10],inactive
same,Potency,[11],23.7 µM (active)
same,outcome,[12],inactive
same,Potency,[15],inactive
same,outcome,[16],inactive
same,Potency,[19],inactive
CC(=O)Oc1ccc2c(c1)CC[C@@H]1[C@@H]2CC[C@]2(C)[C@@H](O)CC[C@@H]12,Potency,[1],inactive
same,outcome,[2],inactive
same,outcome,[3],inactive
same,outcome,[4],inactive
same,outcome,[5],inactive
same,Potency,[6],inactive
same,outcome,[8],inactive
same,Potency,[9],inactive
same,Potency,[10],inactive
same,Potency,[14],inactive

# Reference: PubChem BioAssay (Tox21)
